Records with an inconclusive call do not appear. Unmarked numbers belong to inactive results. The source made the active and inactive calls. The call rests on the fitted dose curve.
System: not listed separately
Assay: qHTS assay to identify small molecule antagonists of the estrogen receptor alpha (ER-alpha) signaling pathway - cell viability counter screen (AID 743074);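 further: HEK293 cells carrying ER-alpha-UAS-bla reporter stimulated with 17beta-estradiol; nearly all actives have a fitted effect of over 45% in size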
Settings: ERalpha-bla HEK293 viability, CellTiter-Glo luminescence, 18 h; series mostly up to 69.4 µM; activity, negative = cytotoxicity: at the top concentration
On the % scale 0 is the no-effect control and ±100 the full control effect.

Row | SMILES | outcome | activity, negative = cytotoxicity
1 | Cc1ccc(C(=O)C(C)CN2CCCCC2)cc1 (centres undefined) | inactive | 
2 | ClC(Cl)(Cl)c1ccc(C(Cl)(Cl)Cl)cc1 |  | 11.5%
3 | COC(=O)C(C)=O |  | -13.8% [at 79.1 µM]
4 | C=C(C)C(=O)OCCN(C)C |  | 7.89% [at 79.1 µM]
5 | CC(=O)N(O)CCCCCNC(=O)CCC(=O)N(O)CCCCCNC(=O)CCC(=O)N(O)CCCCCN |  | 6.72% [at 32.6 µM]
6 | C[C@H](CCC(=O)O)[C@H]1CC[C@H]2[C@@H]3[C@H](O)C[C@@H]4C[C@H](O)CC[C@]4(C)[C@H]3CC[C@]12C | inactive | 
7 | CCCCCCCCCCCCCCC1CO1 (centres undefined) |  | -13.3%
8 | CC(C)NCC(O)COc1ccc(CC(N)=O)cc1 (centres undefined) |  | -6.41%
9 | NCCCN(CCO)CCO |  | -12.4%
10 | CCCCCCCCCCCCCCCBr |  | -11.1%
11 | Cc1ncsc1CCO |  | -11%
12 | O=C(Nc1ccccc1)OCC(CN1CCCCC1)OC(=O)Nc1ccccc1 (centres undefined) |  | -4.21% [at 32.6 µM]
13 | CC(C(=O)O)c1ccc(-c2ccccc2)c(F)c1 (centres undefined) | inactive | 
14 | O=C(C(=O)c1ccc(Br)cc1)c1ccc(Br)cc1 |  | -11.8% [at 32.6 µM]
15 | OCC1CC2CC1C1CCC(CO)C21 (centres undefined) |  | -17.3%
16 | CCCCCCCCCO |  | 0.877%
17 | CCCCCCCCC(CO)CCCCCC (centres undefined) |  | 7.69%
18 | CC(=O)CC(=O)c1ccccc1 |  | 4.75% [at 79.1 µM]
19 | CC[C@H](C)[C@@H](C(=O)O)n1sc2ccccc2c1=O |  | 7.96%

Row | SMILES | outcome | activity, negative = cytotoxicity
20 | N=C(N=C(N)N)N1CCOCC1 |  | 24.4% [at 32.6 µM]
21 | N[C@H]1C(O)O[C@H](CO)[C@H](O)[C@@H]1O (some centres undefined) |  | 6.01%
22 | O=C(O)COC(=O)Cc1ccccc1Nc1c(Cl)cccc1Cl |  | -12% [at 32.6 µM]
23 | CC(C)(C)C1CCCCC1O (centres undefined) |  | -13.9%
24 | N#CCCNCCC#N |  | 9.8% [at 79.1 µM]
25 | NCCCOCCOCCOCCCN |  | -13.6%
26 | N#CCc1cccc(C(F)(F)F)c1 |  | -24%
27 | Cc1ccc(C(N)=O)cc1N |  | 16.8%
28 | C=CC[N+]1([C@H]2C[C@H]3[C@@H]4CC[C@H]5C[C@H](OC(C)=O)[C@@H](N6CCCCC6)C[C@]5(C)[C@H]4CC[C@]3(C)[C@H]2OC(=O)CC)CCCCC1 |  | -6.88%
29 | CN(C)CCCOc1nn(Cc2ccccc2)c2ccccc12 |  | -16.7% [at 32.6 µM]
30 | CC(=O)NCCCS(=O)(=O)O | inactive | 
31 | CCOC(=O)CC(C)C |  | 16.3%
32 | CC(=O)SCc1ccco1 |  | 16%
33 | Cn1c(=O)c2c(ncn2CC(O)CO)n(C)c1=O (centres undefined) |  | -5.59% [at 32.6 µM]
34 | CCOC(=O)CC(=O)c1cc(F)c(Cl)nc1Cl |  | 13.5% [at 79.1 µM]
35 | Nc1nc(N)c2nc(CNc3ccc(C(=O)N[C@@H](CCC(=O)O)C(=O)O)cc3)cnc2n1 |  | 4.04%
36 | COCCOCCOCCOCCOC |  | -19.3%
37 | O=C(Cl)c1ccc([N+](=O)[O-])cc1 |  | -9.39%

Target: Estrogen receptor (Homo sapiens) (UniProt P03372)
Sequence (P03372 whole entry, looked up): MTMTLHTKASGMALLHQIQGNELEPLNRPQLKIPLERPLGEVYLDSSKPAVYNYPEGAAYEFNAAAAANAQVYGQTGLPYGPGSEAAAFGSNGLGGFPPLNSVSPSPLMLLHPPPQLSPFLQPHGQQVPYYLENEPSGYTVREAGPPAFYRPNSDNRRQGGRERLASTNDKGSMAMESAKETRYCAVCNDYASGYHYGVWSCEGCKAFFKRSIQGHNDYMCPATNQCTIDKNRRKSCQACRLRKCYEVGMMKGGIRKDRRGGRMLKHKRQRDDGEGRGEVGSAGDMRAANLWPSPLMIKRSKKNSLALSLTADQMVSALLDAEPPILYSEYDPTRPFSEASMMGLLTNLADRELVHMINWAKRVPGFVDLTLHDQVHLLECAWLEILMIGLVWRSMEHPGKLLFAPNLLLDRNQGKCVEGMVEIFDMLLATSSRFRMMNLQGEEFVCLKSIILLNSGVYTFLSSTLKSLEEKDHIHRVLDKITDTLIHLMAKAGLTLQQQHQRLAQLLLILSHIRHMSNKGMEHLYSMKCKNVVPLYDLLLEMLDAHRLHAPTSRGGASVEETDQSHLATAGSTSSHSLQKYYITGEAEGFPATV
Assay: qHTS assay to identify small molecule agonists of the estrogen receptor alpha (ER-alpha) signaling pathway (AID 743075);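 further: HEK293 GripTite cells with ER-alpha and UAS-driven beta-lactamase reporter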
Settings: HEK293 ER-alpha-UAS-bla, beta-lactamase FRET ratio, 18 h; series mostly up to 70.1 µM; activation: at the top concentration

Row | SMILES | Potency | activation
38 | Cc1ccc(C(=O)C(C)CN2CCCCC2)cc1 (centres undefined) | inactive | 
39 | ClC(Cl)(Cl)c1ccc(C(Cl)(Cl)Cl)cc1 |  | 0.0872%
40 | COC(=O)C(C)=O |  | -2.13% [at 79.1 µM]
41 | C=C(C)C(=O)OCCN(C)C |  | -2.49% [at 79.1 µM]
42 | CC(=O)N(O)CCCCCNC(=O)CCC(=O)N(O)CCCCCNC(=O)CCC(=O)N(O)CCCCCN |  | -0.189% [at 32.9 µM]
43 | C[C@H](CCC(=O)O)[C@H]1CC[C@H]2[C@@H]3[C@H](O)C[C@@H]4C[C@H](O)CC[C@]4(C)[C@H]3CC[C@]12C | inactive | 
44 | CCCCCCCCCCCCCCC1CO1 (centres undefined) |  | -1.8%
45 | CC(C)NCC(O)COc1ccc(CC(N)=O)cc1 (centres undefined) |  | -1.96%
46 | NCCCN(CCO)CCO |  | 4.19%
47 | CCCCCCCCCCCCCCCBr |  | 0.562%
48 | Cc1ncsc1CCO |  | 3.32%
49 | O=C(Nc1ccccc1)OCC(CN1CCCCC1)OC(=O)Nc1ccccc1 (centres undefined) |  | -1% [at 32.9 µM]
50 | CC(C(=O)O)c1ccc(-c2ccccc2)c(F)c1 (centres undefined) | inactive | 
51 | O=C(C(=O)c1ccc(Br)cc1)c1ccc(Br)cc1 |  | -2.57% [at 32.9 µM]
52 | OCC1CC2CC1C1CCC(CO)C21 (centres undefined) |  | -1.11%
53 | CCCCCCCCCO |  | -0.773%
54 | CCCCCCCCC(CO)CCCCCC (centres undefined) |  | -1.67%
55 | CC(=O)CC(=O)c1ccccc1 |  | -2.41% [at 79.1 µM]
56 | CC[C@H](C)[C@@H](C(=O)O)n1sc2ccccc2c1=O |  | 2.71%

Row | SMILES | Potency | activation
57 | N=C(N=C(N)N)N1CCOCC1 |  | -0.933% [at 32.9 µM]
58 | N[C@H]1C(O)O[C@H](CO)[C@H](O)[C@@H]1O (some centres undefined) |  | 0.821%
59 | O=C(O)COC(=O)Cc1ccccc1Nc1c(Cl)cccc1Cl |  | -1.99% [at 32.9 µM]
60 | CC(C)(C)C1CCCCC1O (centres undefined) |  | 8.11%
61 | N#CCCNCCC#N |  | -1.76% [at 79.1 µM]
62 | NCCCOCCOCCOCCCN |  | 0.373%
63 | N#CCc1cccc(C(F)(F)F)c1 |  | -2.02%
64 | Cc1ccc(C(N)=O)cc1N |  | -2.7%
65 | C=CC[N+]1([C@H]2C[C@H]3[C@@H]4CC[C@H]5C[C@H](OC(C)=O)[C@@H](N6CCCCC6)C[C@]5(C)[C@H]4CC[C@]3(C)[C@H]2OC(=O)CC)CCCCC1 |  | -1.11%
66 | CN(C)CCCOc1nn(Cc2ccccc2)c2ccccc12 |  | 0.694% [at 32.9 µM]
67 | CC(=O)NCCCS(=O)(=O)O | inactive | 
68 | CCOC(=O)CC(C)C |  | -1.12%
69 | CC(=O)SCc1ccco1 |  | 2.5%
70 | Cn1c(=O)c2c(ncn2CC(O)CO)n(C)c1=O (centres undefined) |  | 1.08% [at 32.9 µM]
71 | CCOC(=O)CC(=O)c1cc(F)c(Cl)nc1Cl |  | -2.69% [at 79.1 µM]
72 | Nc1nc(N)c2nc(CNc3ccc(C(=O)N[C@@H](CCC(=O)O)C(=O)O)cc3)cnc2n1 | inactive | 
73 | COCCOCCOCCOCCOC |  | -2.11%
74 | O=C(Cl)c1ccc([N+](=O)[O-])cc1 |  | -1.32%
